Data published in PubChem BioAssay (Tox21).
“And” between values parts separate entries of the source, which are not always exact repeats. Equal entries are not always repeated. Inconclusive results are not listed. The source made the active and inactive calls. Unless noted, calls come from the whole dose curve; as a rule, active = well fitted curve in the direction sought with a large enough effect in the repeat runs; inconclusive = weak or mixed curves; inactive = no such curve, though single readings can be large; an effect the other way counts as inactive or inconclusive.

What was measured:
[1] = qHTS assay to identify small molecule agonists of the hypoxia (HIF-1) signaling pathway (AID 1224846; active = well fitted activation curve with a large enough effect in the signal ratio in the repeat runs, not every such curve was filed as active; the % refers to the signal ratio)
How it was run: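 ME-180 HRE-bla reporter cells; compounds in DMSO, 17 h at 37C; read-out beta-lactamase via CCF4-AM FRET.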

[2] = qHTS assay to identify small molecule agonists of H2AX - cell viability counter screen (AID 1224847; calls by dose curve; note: nearly all actives have a fitted effect of over 30% in size; note: potency is the fitted concentration of half-maximal effect)
How it was run: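 For this counter screen, overnight-attached CHO-K1 cells received test compounds (15 concentrations, 0.76% DMSO final); 3 hr later at 37C, CellTiter-Glo reagent was added and luminescence recorded after 30 min at room temperature.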

[3] = qHTS RealTime-Glo MT Cell Viability Assay in HepG2 cells - 24 hour (AID 1224867); note: nearly all actives have a fitted effect of over 50% in size
How it was run: (§1)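 Cell number in HepG2 cultures estimated from NanoLuc luminescence generated by metabolic reduction of a prosubstrate by living cells. The homogeneous, nonlytic format allowed repeated reads at 0, 8, 16, 24, 32 and 40 h of compound exposure.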

[4] = qHTS RealTime-Glo MT Cell Viability Assay in HEK293 cells - 32 hour (AID 1224868); note: nearly all actives have a fitted effect of over 50% in size; note: potency is the fitted concentration of half-maximal effect
How it was run: (§2)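 Homogeneous bioluminescent viability format in HEK293 cells (600 cells/well). Following 5 h at 37 C/5% CO2, 23 nL compound was pintooled; the signal was measured repeatedly during 40 h incubation.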

[5] = qHTS RealTime-Glo MT Cell Viability Assay in HepG2 cells - 40 hour (AID 1224870); note: nearly all actives have a fitted effect of over 50% in size
How it was run: (§3)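 HepG2 cells mixed with RealTime-Glo MT reagents (NanoLuc plus cell-permeant prosubstrate) were seeded at 600 cells/well, incubated 5 h at 37 C/5% CO2, then pinned with compounds in DMSO; nonlytic luminescence tracked viability during 40 h treatment.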

[6] = A CellTox Green Cytotoxicity Assay to monitor cytotoxicity in HEK293 cells - 40 hour (AID 1224871); note: nearly all actives have a fitted effect of over 45% in size; note: potency is the fitted concentration of half-maximal effect
How it was run: (§4)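 Real-time, in one plate: 600 HEK293 cells/well with dead-cell DNA dye, pinned compound after 5 h, 37 C incubation over 40 h; viable cells give no appreciable fluorescence.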

[7] = qHTS RealTime-Glo MT Cell Viability Assay in HEK293 cells - 16 hour (AID 1224872); note: nearly all actives have a fitted effect of over 50% in size; note: potency is the fitted concentration of half-maximal effect
How it was run: as §2

[8] = qHTS RealTime-Glo MT Cell Viability Assay in HepG2 cells - 8 hour (AID 1224873); note: nearly all actives have a fitted effect of over 55% in size
How it was run: as §3

[9] = qHTS RealTime-Glo MT Cell Viability Assay in HEK293 cells - 40 hour (AID 1224874); details: RealTime-Glo luminescence; max response: hits give low values; note: nearly all actives have a fitted effect of over 50% in size; note: potency is the fitted concentration of half-maximal effect
How it was run: (§5)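 Kinetic, non-lysing viability readout. Seed HEK293 (600/well) with reagent, incubate 5 h at 37 C/5% CO2, pin 23 nL compound in DMSO, incubate at 37 C, read luminescence at 0, 8, 16, 24, 32, 40 h.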

[10] = A CellTox Green Cytotoxicity Assay to monitor cytotoxicity in HEK293 cells - 24 hour (AID 1224875); note: nearly all actives have a fitted effect of over 45% in size
How it was run: as §4

[11] = A CellTox Green Cytotoxicity Assay to monitor cytotoxicity in HepG2 cells - 16 hour (AID 1224876); note: nearly all actives have a fitted effect of over 45% in size
How it was run: (§6)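 Cytotoxicity was tracked as dead-cell DNA fluorescence in HepG2 cells treated with test compounds at 37 C; each time-point value comes from one kinetic series spanning 0, 8, 16, 24, 32 and 40 h.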

[12] = qHTS RealTime-Glo MT Cell Viability Assay in HepG2 cells - 32 hour (AID 1224877); note: nearly all actives have a fitted effect of over 55% in size
How it was run: as §1

[13] = A CellTox Green Cytotoxicity Assay to monitor cytotoxicity in HepG2 cells - 24 hour (AID 1224878); note: nearly all actives have a fitted effect of over 45% in size
How it was run: as §6

[14] = A CellTox Green Cytotoxicity Assay to monitor cytotoxicity in HepG2 cells - 40 hour (AID 1224879); note: nearly all actives have a fitted effect of over 40% in size; note: potency is the fitted concentration of half-maximal effect
How it was run: as §6

[15] = qHTS RealTime-Glo MT Cell Viability Assay in HEK293 cells - 0 hour (AID 1224880)
How it was run: as §5

[16] = A CellTox Green Cytotoxicity Assay to monitor cytotoxicity in HEK293 cells - 32 hour (AID 1224881); note: nearly all actives have a fitted effect of over 40% in size
How it was run: as §4

[17] = A CellTox Green Cytotoxicity Assay to monitor cytotoxicity in HepG2 cells - 0 hour (AID 1224882); note: nearly all actives have a fitted effect of over 35% in size
How it was run: as §6

[18] = qHTS assay to identify small molecule antagonists of the estrogen related receptor (ERR) signaling pathway from Tox21 library (AID 1224848); note: nearly all actives have a fitted effect of over 50% in size; note: potency is the fitted concentration of half-maximal effect
How it was run: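 First, 2,000 ERR cells per well were plated and held 6 h at 37 C/5% CO2. Next, compounds in DMSO were pinned in and left 18 h at 37 C. Finally, ONE-Glo was added and luminescence read after 30 min at room temperature.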

[19] = qHTS assay to identify small molecule agonists of the estrogen related receptor (ERR) signaling pathway from Tox21 library (AID 1224849; calls by dose curve; note: nearly all actives have a fitted effect of over 15% in size); details: ERR reporter cell line, ONE-Glo luciferase, 18 h
How it was run: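 Luciferase activity in ERR pathway reporter cells served as the agonist readout; exposure lasted 18 h at 37 C, with ONE-Glo detection after 30 min at room temperature.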

[20] = A CellTox Green Cytotoxicity Assay to monitor cytotoxicity in HEK293 cells - 0 hour (AID 1224869); note: nearly all actives have a fitted effect of over 50% in size
How it was run: as §4

[21] = at 92.4 µM (top of the series) unless noted
% is set by controls: 0 for no effect and ±100 for the full control effect.

CC(C)=C1CC[C@@H](C)CC1=O
inactive: outcome [1] | Potency [2] | Potency [3] | Potency [4] | Potency [5] | Potency [6] | Potency [7] | Potency [8] | max response [9] 0.14% | Potency [10] | Potency [11] | Potency [12] | Potency [13] | Potency [14] | Potency [15] | Potency [16]

C/C=C/CO
inactive: outcome [1] | Potency [2] | Potency [3] | Potency [4] | Potency [6] | Potency [7] | Potency [10] | Potency [11] | Potency [12] | Potency [13] | Potency [14] | Potency [15] | Potency [17]

CC(C)OC(=O)c1cc(C(=O)OC(C)C)cc([N+](=O)[O-])c1
inactive: outcome [1] | Potency [18] | activity change, positive = activation [19, 21] -0.42% | Potency [3] | Potency [20] | Potency [5] | Potency [8] | Potency [11] | Potency [12] | Potency [14] | Potency [15] | Potency [17]

COc1ccc2sc(C(=O)Nc3nnn[nH]3)c(OC(C)C)c2c1
active: Potency [18] 24.2 µM | Potency [4] 27.4 µM
inactive: outcome [1] | activity change, positive = activation [19, 21] -42.5% | Potency [3] | Potency [20] | Potency [5] | Potency [6] | Potency [7] | Potency [8] | Potency [10] | Potency [11] | Potency [12] | Potency [13] | Potency [14] | Potency [15] | Potency [16] | Potency [17]

c1ccc(Sc2ccccc2)cc1
inactive: outcome [1] | Potency [2] | Potency [3] | Potency [20] | Potency [5] | Potency [6] | Potency [7] | max response [9] 1.6% | Potency [10] | Potency [11] | Potency [12] | Potency [13] | Potency [15] | Potency [16] | Potency [17]

Cn1cnc2ncnc(N)c21
inactive: outcome [1] | Potency [2] | Potency [3] | Potency [4] | Potency [5] | Potency [6] | Potency [7] | Potency [8] | Potency [10] | Potency [11] | Potency [12] | Potency [13] | Potency [14] | Potency [15] | Potency [16] | Potency [17]

ClC/C=C\CCl
inactive: outcome [1] | Potency [18] | activity change, positive = activation [19, 21] -4.37% | Potency [3] | Potency [4] | Potency [20] | Potency [6] | Potency [7] | max response [9] -46.5% | Potency [10] | Potency [11] | Potency [12] | Potency [13] | Potency [14] | Potency [15] | Potency [16]

CCOB(OCC)OCC
inactive: outcome [1] | Potency [2] | Potency [3] | Potency [20] | Potency [5] | Potency [6] | Potency [8] | Potency [10] | Potency [12] | Potency [16]

NCCCC(O)(P(=O)(O)O)P(=O)(O)O
inactive: outcome [1] | Potency [3] | Potency [4] | Potency [20] | Potency [5] | Potency [6] | Potency [7] | Potency [8] | Potency [10] | Potency [12] | Potency [13] | Potency [14] | Potency [15] | Potency [16]

C=CC(=C)CCC=C(C)C
inactive: outcome [1] | Potency [3] | Potency [4] | Potency [20] | Potency [5] | Potency [6] | Potency [7] | max response [9] 8.59% | Potency [10] | Potency [12] | Potency [13] | Potency [14] | Potency [15] | Potency [16] | Potency [17]

CC(C)c1ccccc1N
inactive: outcome [1] | Potency [18] | Potency [3] | Potency [4] | Potency [20] | Potency [5] | Potency [6] | Potency [7] | Potency [8] | Potency [10] | Potency [13] | Potency [14] | Potency [15] | Potency [16]

Cc1oc(-c2ccccc2)nc1CCOc1ccc(C[C@H](Nc2ccccc2C(=O)c2ccccc2)C(=O)O)cc1
inactive: Potency [18] | activity change, positive = activation [19, 21] -13.2% | Potency [3] | Potency [4] | Potency [20] | Potency [5] | Potency [6] | Potency [7] | Potency [10] | Potency [11] | Potency [12] | Potency [15] | Potency [16] | Potency [17]
active: Potency [2] 80 µM

CCOC(=O)N1CCC(=C2c3ccc(Cl)cc3CCc3cccnc32)CC1
inactive: activity change, positive = activation ([19]; at 42.5 µM (top of the series)) -46% | activity change, positive = activation ([19]; at 92.4 µM (top of the series)) -60.8% | Potency [20] | Potency [10] | Potency [11] | Potency [12] | Potency [15] | Potency [16] | Potency [17]
active: Potency [2] 61.9 µM | Potency [18] 30.6 µM and 26.6 µM | Potency [4] 15.5 µM and 16.9 µM | Potency [6] 43.6 µM | Potency [7] 21.9 µM and 8.49 µM | Potency [9] 19.5 µM and 16.9 µM | Potency [14] 54.9 µM

CCCC(O)C(O)CO (configuration not stated)
inactive: outcome [1] | Potency [3] | Potency [4] | Potency [20] | Potency [5] | Potency [6] | Potency [7] | Potency [8] | max response [9] 4.32% | Potency [10] | Potency [11] | Potency [12] | Potency [13] | Potency [14] | Potency [15] | Potency [16] | Potency [17]
